Measurements taken from PubChem BioAssay (EPA / NIEHS).
Activity calls are given as the source filed them. How the source made its calls: active means hit-call score of the fitted dose curve at least 0.9, where 1 is the maximum; inactive means score below 0.9.

Assay: ATG_M_61_CIS: Attagene CIS-FACTORIAL HepG2 Assay for M61 Transcription Factor (Internal Marker) (AID 2282937)
Details: HepG2 Attagene CIS-FACTORIAL M61 internal marker reporter; actives raise or lower the signal
Experimental: ATG_CIS is a cell-based, multiplexed-readout assay that uses HepG2, a human liver cell line, with measurements taken at 24 hours after chemical dosing in a 24-well plate.ATG_M_61_CIS is one of 52 assay component(s) measured or calculated from the ATG_CIS assay. It is designed to make measurements of mRNA induction, a form of inducible reporter, as detected with fluorescence intensity signals by Reverse transcription polymerase chain reaction (RT-PCR) and Capillary electrophoresis technology.Data from the assay component ATG_M_61_CIS was analyzed into 1 assay endpoint. This assay endpoint, ATG_M_61_CIS, was analyzed with bidirectional fitting relative to DMSO as the negative control and baseline of activity. Using a type of inducible reporter, measures of mRNA for gain or loss-of-signal activity can be used to understand the background control at the transcription factor-level as they relate to the gene . Furthermore, this assay endpoint can be referred to as a secondary readout, because this assay has produced multiple assay endpoints where this one serves a background control function. To generalize the intended target to other relatable targets, this assay endpoint is annotated to the background measurement intended target family, where the subfamily is internal marker.
Human liver HepG2 cells are transiently transfected with multiple reporter transcription units (MRTUs) in 6-well plates using FuGene 6 reagent (Roche; 3 ml FuGene/1 mg DNA). The MRTU constructs are regulated by a cis-regulating element (promoter). […] A major difference between the CIS and TRANS system is that in CIS activities of endogenous TFs are measured, whereas the TRANS assay evaluates changes in activities of exogenous, chimeric NR-Gal4 proteins. […] At the end of 24 hour incubation, total RNA was isolated using TriZol reagent (Invitrogen). The isolated RNA is then reverse-transcribed using oligo(dT) primer and Mo-MLV reverse transcriptase (Invitrogen) with DNAse I (Ambion) treatment for 30 min. The one-tenth of the produced cDNA was amplified by PCR using Taq DNA polymerase (Invitrogen) and two reporter sequence-specific primers. The PCR products were fluorescently labeled by primer extension with 6-arboxyfluorescein (6-FAM) 5'-labeled reporter sequence-specific primer (2 min at 95 C, 20 s at 68 C and 10 min at 72 C) and these products were digested with 5U of HpaI (New England Biolabs) for 2h at 37 C. The fragments were purified using Qiaquick PCR columns (Qiagen), analyzed on an ABI 3130xL genetic analyzer (Applied Biosystems) with peak positions identified by using a set of X-rhodamine (ROX)-labeled MapMarker1000 molecular weight standards (BioVentures). The raw capillary electrophoresis data was processed using Attagraph software (Attagene).

outcome, inactive:
CCOC(OCC)C(=O)c1ccccc1
COc1ccc(C#N)cc1
O=c1cc(-c2ccccc2)oc2ccc3ccccc3c12
Nc1cc(Cl)c(-c2cc(Cl)c(N)cc2Cl)cc1Cl
CC(C)(C)c1ccc(O)c(O)c1
O=S(=O)(O)c1ccccc1
CCOC=C(C(=O)OCC)C(=O)OCC
FC1(F)C=CC(F)(F)C1(F)F
Oc1c(Cl)ccc(Cl)c1Cl
Cc1cccc2c1ccc1ccccc12
C=CC(=O)OCCN(CC)CC
N=C(N)c1ccc(OCCCCCOc2ccc(C(=N)N)cc2)cc1
C[C@]12CC[C@@H]3c4ccc(O)cc4CC[C@H]3[C@@H]1C[C@@H](O)[C@@H]2O
COC1=CC(=O)C[C@@H](C)[C@]12Oc1c(Cl)c(OC)cc(OC)c1C2=O
C=COC(=O)C(C)(C)CCCCCC
Cc1ccc(N=Nc2c(O)ccc3ccccc23)c(C)c1
O=P(O)(O)CCC(F)(F)C(F)(F)C(F)(F)C(F)(F)C(F)(F)C(F)(F)C(F)(F)C(F)(F)F
OCCN1CN(CCO)CN(CCO)C1
Brc1ccc(Oc2ccc(Br)cc2Br)cc1
CN(C)c1ccc(C(=C2C=CC(=[N+](C)C)C=C2)c2ccccc2)cc1
COCC1CCC(CO)CC1 (stereo not given)
CCCCCCc1ccc(N)cc1
CCCCCc1ccc(O)cc1
Cc1cc(Cc2cc(C)cc(C(C)(C)C)c2O)c(O)c(C(C)(C)C)c1
O=C(OC(=O)C(F)(F)C(F)(F)F)C(F)(F)C(F)(F)F
Brc1cc(Br)c(Oc2c(Br)cc(Br)c(Br)c2Br)cc1Br
C=CC(C)(CCC=C(C)C)OC(C)=O (stereo not given)
O=C1C=CC(=O)N1c1cccc(N2C(=O)C=CC2=O)c1
O=C1OC(=O)C(F)(F)C1(F)F
Cc1cncc(C)c1
O=C(Nc1ccc(Cl)c(Cl)c1)c1cc(Cl)cc(Cl)c1O
CCCCCCCCC1CCC(=O)O1 (stereo not given)
C=CC(=O)OCCC(F)(F)C(F)(F)C(F)(F)C(F)(F)C(F)(F)C(F)(F)F
C=CC(=O)OCC(CO)(COCC(COC(=O)C=C)(COC(=O)C=C)COC(=O)C=C)COC(=O)C=C
O=CC(F)(F)C(F)(F)C(F)(F)C(F)F
FC(F)(F)N1C(F)(F)C(F)(F)OC(F)(F)C1(F)F
O=C(O)C(F)(F)OC(F)(F)C(F)(F)OC(F)(F)C(F)(F)OC(F)(F)C(F)(F)C(F)(F)C(F)(F)F
Nc1ccn([C@@H]2O[C@H](CO)[C@@H](O)C2O)c(=O)n1 (stereo not given in full)
O=CC(F)(F)C(F)(F)C(F)(F)F
O=C(CC(=O)C(F)(F)C(F)(F)C(F)(F)F)c1cccs1
